About 83,000 compounds went through this panel and 20% of them were active in at least one assay; those are over-represented in the sample as a whole.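 Plates (96-well) were seeded with cells, treated with compound at one concentration, and incubated for 48 hours before percent growth was determined.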 Unmarked numbers belong to inactive results. The source made the active and inactive calls. How the source made its calls: active means growth percent below 10; inactive means the rest.
Tests used:
Assay in all cases: NCI-60 one-dose screen, 48 h (100 = growth as untreated, 0 = no growth, -100 = all killed)
Conditions in all cases: 10 µM unless noted
[1] = system: SR leukemia
[2] = system: RPMI-8226 leukemia
[3] = system: OVCAR-8 ovarian
[4] = system: OVCAR-5 ovarian
[5] = system: OVCAR-4 ovarian
[6] = system: SK-OV-3 ovarian
[7] = system: IGROV1 ovarian
[8] = system: OVCAR-3 ovarian
[9] = system: HS 578T breast
[10] = system: NCI/ADR-RES ovarian

For Cn1c(I)c(C#CCO[Si](C)(C)C(C)(C)C)c(=O)[nH]c1=O, the growth [1] was -11.3% (active), the growth [2] was 84.8% and the growth [3] was 94.8%. The growth [4] was 102%, the growth [5] was 80% and the growth [6] was 105%. The growth [7] was 81.4%, the growth [8] was 75.4% and the growth [9] was 106%. For the same compound, the growth [10] was 102%.

For CC/C=C\C[C@H](O)C/C=C1/C(=O)C=C[C@@H]1C/C=C\CCCC(=O)N(C)C, the growth [1] was 6.2% (active), the growth [2] was 4.43% (active) and the growth [3] was 2.8% (active). It also gave a growth [4] of 19.2%, a growth [5] of 43.9% and a growth [6] of 21.8%. For the same compound, the growth [7] was 11.5%, the growth [8] was 8.73% (active) and the growth [9] was 16.4%. For the same compound, the growth [10] was 16.7%.

In the case of O=C1/C(=C/c2cccc(F)c2)CN(C(=O)C(Cl)Cl)C/C1=C\c1cccc(F)c1, the growth [1] is reported as -15.8% (active), the growth [2] is reported as -31.3% (active) and the growth [3] is reported as -48.3% (active). The growth [4] was -63.6% (active), the growth [5] was -36.9% (active) and the growth [6] was 29.8%. The growth [7] was -77.2% (active), the growth [8] was -92.2% (active) and the growth [9] was -13.7% (active). For the same compound, the growth [10] was -3.11% (active).

Compound CCCCCCC12CCC(=O)N1CCc1cncn12 (stereo not given) has a growth [1] of 116%, a growth [2] of 94.6% and a growth [3] of 101%. For the same compound, the growth [4] was 98.7%, the growth [5] was 119% and the growth [6] was 99.2%. It also gave a growth [7] of 105%, a growth [8] of 118% and a growth [9] of 112%. For the same compound, the growth [10] was 104%.

For CCCCCN1C(=O)/C(=c2\sc3n(c2=O)C2C(NN=3)N(CC)C(=O)N2CC)c2ccccc21 (stereo not given), the growth [1] was 1.69% (active), the growth [2] was 8.52% (active) and the growth [3] was -53.2% (active). For the same compound, the growth [4] was -4.09% (active), the growth [5] was -56.7% (active) and the growth [6] was 13.3%. The growth [7] was 2.27% (active), the growth [8] was -74.5% (active) and the growth [9] was -17.6% (active). The growth [10] was -11.1% (active).

O=C1/C(=C/c2cn(-c3ccccc3)nc2-c2ccccc2)SC(=S)N1C1CCCCC1 gave a growth [1] of 106%, a growth [2] of 114% and a growth [3] of 103%. The growth [4] was 108%, the growth [5] was 97.6% and the growth [6] was 108%. It also gave a growth [7] of 103%, a growth [8] of 117% and a growth [9] of 103%. It also gave a growth [10] of 102%.

COC(=O)[C@@H](CCCCNC(=O)[C@]12CCC(C)(C)C[C@@H]1C1=CC[C@@H]3[C@@]4(C)C/C(=C/c5ccco5)C(=O)C(C)(C)[C@@H]4CC[C@@]3(C)[C@]1(C)CC2)NC(=O)[C@]12CCC(C)(C)C[C@@H]1C1=CC[C@@H]3[C@@]4(C)C/C(=C/c5ccco5)C(=O)C(C)(C)[C@@H]4CC[C@@]3(C)[C@]1(C)CC2 gave a growth [1] of 87.9%, a growth [2] of 100% and a growth [3] of 104%. The growth [4] was 108%, the growth [5] was 127% and the growth [6] was 106%. It also gave a growth [7] of 107%, a growth [8] of 115% and a growth [9] of 104%. It also gave a growth [10] of 112%.

For O=C1Nc2ccccc2/C1=C/c1cccn1CCCCn1c2ccccc2c(=O)c2ccccc21, the growth [1] was 80.1%, the growth [2] was 33.5% and the growth [3] was 58.8%. The growth [4] was 77.9%, the growth [5] was 65.8% and the growth [6] was 94.6%. For the same compound, the growth [7] was 77.3%, the growth [8] was 86.7% and the growth [9] was 86.3%. It also gave a growth [10] of 73.9%.

Compound CC1=NC2=Nn3c(c4cnn(-c5ccccc5)c4n/c3=N\N)NN2C(c2ccccc2)=C1 has a growth [1] of 99.6%, a growth [2] of 98.3% and a growth [3] of 101%. For the same compound, the growth [4] was 90%, the growth [5] was 94.7% and the growth [6] was 98%. The growth [7] was 61.8%, the growth [8] was 90.2% and the growth [9] was 80.5%. For the same compound, the growth [10] was 97.5%.

With CC1CCc2c(C(=O)Nc3ncc(Cc4cccc([N+](=O)[O-])c4)s3)csc2C1 (stereo not given) the growth [1] was 26.7%, the growth [2] was 33% and the growth [3] was 26.4%. For the same compound, the growth [4] was 34.7%, the growth [5] was 39.3% and the growth [6] was 21.6%. For the same compound, the growth [7] was 30.7%, the growth [8] was 1.09% (active) and the growth [9] was 19.1%. It also gave a growth [10] of 15.6%.

CC/C(=C(/c1ccc(Cl)cc1)c1ccc(OCCN2CCCCC2)cc1)c1ccc(OC)cc1 was tested, and the growth [1] was -22.2% (active), the growth [2] was -10.5% (active) and the growth [3] was 65.9%. For the same compound, the growth [4] was 65.4%, the growth [5] was 69.3% and the growth [6] was 94.9%. For the same compound, the growth [7] was 80.5%, the growth [8] was 66.4% and the growth [9] was 85.3%. The growth [10] was 71.8%.

Fc1ccc(CNc2c3ccccc3nc3ccccc23)c(F)c1 showed a growth [1] of 25.2%, a growth [2] of 28.3% and a growth [3] of 40.2%. For the same compound, the growth [4] was 51.7%, the growth [5] was -8.19% (active) and the growth [6] was 59.8%. The growth [7] was 35.7%, the growth [8] was 70.2% and the growth [9] was 75.4%. The growth [10] was 36.2%.

O=C1C(Cl)=C(NCCCCCCNC2=C(Cl)C(=O)c3ccccc3C2=O)C(=O)c2ccccc21 gave a growth [1] of 88%, a growth [2] of 85.2% and a growth [3] of 77.6%. It also gave a growth [4] of 110%, a growth [5] of 22.5% and a growth [6] of 98%. The growth [7] was 38.2%, the growth [8] was 47.3% and the growth [9] was 89.3%. It also gave a growth [10] of 93.5%.

In the case of N#CSCC1CC(O)(c2ccccc2)CC(c2ccc(F)cc2)O1 (stereo not given), the growth [1] is reported as -29.6% (active), the growth [2] is reported as -22.4% (active) and the growth [3] is reported as 10.3%. The growth [4] was 85.6%, the growth [5] was 26.1% and the growth [6] was 52.7%. For the same compound, the growth [7] was 51.1%, the growth [8] was -79.3% (active) and the growth [9] was -22.7% (active). For the same compound, the growth [10] was -3.67% (active).

For C#CCOc1cccc(Nc2ncnc3cc(NC(=O)C=C)ccc23)c1, the growth [1] was 13%, the growth [2] was 13.3% and the growth [3] was 4.37% (active). For the same compound, the growth [4] was 54.3%, the growth [5] was 45.5% and the growth [6] was 29.6%. The growth [7] was 6.96% (active), the growth [8] was 6.09% (active) and the growth [9] was 18.2%. For the same compound, the growth [10] was 14.9%.

For Cc1ccc(-c2nc(N3CCCNCC3)c3oc(-c4ccccc4)nc3n2)cc1, the growth [1] was -42.3% (active), the growth [2] was -49.1% (active) and the growth [3] was -44.1% (active). The growth [4] was -87.3% (active), the growth [5] was -62.6% (active) and the growth [6] was 95.5%. For the same compound, the growth [7] was -85.3% (active), the growth [8] was -85.7% (active) and the growth [9] was -29.8% (active). The growth [10] was -45.5% (active).

CC(=O)O[C@H]1CC2CCC3C(CC[C@@]4(C)C3C[C@H]([N+]3(C)CCCCC3)[C@@H]4OC(C)=O)[C@@]2(C)C[C@@H]1N1CCCCC1 (stereo not given in full) showed a growth [1] of 99.5%, a growth [2] of 110% and a growth [3] of 98.1%. The growth [4] was 110%, the growth [5] was 103% and the growth [6] was 106%. The growth [7] was 111%, the growth [8] was 112% and the growth [9] was 65%. The growth [10] was 103%.

Work on CSc1nnc(-c2cc3c([nH]c4ccccc43)c(-c3cccc(O)c3)n2)n1-c1ccccc1 yielded a growth [1] of 21.7%, a growth [2] of 16.2% and a growth [3] of 47.1%. It also gave a growth [4] of 58.7%, a growth [5] of 43.7% and a growth [6] of 47.4%. The growth [7] was 49.9%, the growth [8] was -0.418% (active) and the growth [9] was 25.1%. It also gave a growth [10] of 56.6%.

In the case of O=c1c2cccc3c(N4CCCC4)ccc(c32)c2nc3ccccc3n12, the growth [1] is reported as 20.2%, the growth [2] is reported as 75.7% and the growth [3] is reported as 66%. It also gave a growth [4] of 106%, a growth [5] of 78.8% and a growth [6] of 79.1%. It also gave a growth [7] of 57.1%, a growth [8] of 98.2% and a growth [9] of 67.2%. For the same compound, the growth [10] was 83%.

Compound Cc1sc2nc(NCCc3c[nH]c4ccc(Cl)cc34)[nH]c(=O)c2c1C has a growth [1] of 15.7%, a growth [2] of 18.8% and a growth [3] of 38.5%. It also gave a growth [4] of 62.5%, a growth [5] of 60% and a growth [6] of 60.6%. For the same compound, the growth [7] was 50.8%, the growth [8] was 64.7% and the growth [9] was 25.4%. For the same compound, the growth [10] was 47.1%.

Work on Cc1csc(Nc2nc(-c3ccccn3)nc(C(Cl)(Cl)Cl)n2)n1 yielded a growth [1] of 53.2%, a growth [2] of 91.5% and a growth [3] of 77.7%. For the same compound, the growth [4] was 108%, the growth [5] was 83.6% and the growth [6] was 97.8%. The growth [7] was 82.1%, the growth [8] was 97.4% and the growth [9] was 115%. The growth [10] was 66.8%.

Compound CN1C(=O)/C(=C\c2c(Cl)cccc2Cl)c2ccccc21 has a growth [1] of 34.3%, a growth [2] of 84.2% and a growth [3] of 94.1%. It also gave a growth [4] of 98.6%, a growth [5] of 87.9% and a growth [6] of 99.2%. For the same compound, the growth [7] was 92.1%, the growth [8] was 95.4% and the growth [9] was 81.7%. The growth [10] was 80.1%.

O=[N+]([O-])c1ccc(O)cc1Br showed a growth [1] of 99.1%, a growth [2] of 91.4% and a growth [3] of 100%. The growth [4] was 94%, the growth [5] was 89.3% and the growth [6] was 101%. For the same compound, the growth [7] was 101%, the growth [8] was 106% and the growth [9] was 98.4%. The growth [10] was 98.9%.

For COC(=O)c1nc(-c2ccccc2)oc1S(=O)(=O)Cc1ccccc1, the growth [1] was -11.5% (active), the growth [2] was 84.5% and the growth [3] was 90.1%. For the same compound, the growth [4] was 102%, the growth [5] was 101% and the growth [6] was 97.6%. The growth [7] was 85.6%, the growth [8] was 41.1% and the growth [9] was 110%. The growth [10] was 97%.

Work on COc1cc(-c2nc3sccn3c2-c2ccnc(NCCNS(=O)(=O)c3ccccc3)n2)ccc1F yielded a growth [1] of 45.3%, a growth [2] of 31% and a growth [3] of 46.1%. The growth [4] was 113%, the growth [5] was 52.3% and the growth [6] was 52.5%. The growth [7] was 43.1%, the growth [8] was 74.9% and the growth [9] was 69.6%. For the same compound, the growth [10] was 47%.

For COc1ccc2[nH]c(C(=O)N3CCN(C(=O)OCc4ccc5c(Cl)cc(Cl)c(O)c5n4)CC3)cc2c1, the growth [1] was 2.29% (active), the growth [2] was -27.9% (active) and the growth [3] was -64.1% (active). For the same compound, the growth [4] was -88.7% (active), the growth [5] was -69.5% (active) and the growth [6] was 44.7%. For the same compound, the growth [7] was -96.4% (active), the growth [8] was -97.3% (active) and the growth [9] was -15.1% (active). The growth [10] was -2.44% (active).

— PubChem BioAssay (NCI)
